Experimental findings from PubChem BioAssay AID1007 (NMMLSC, 2008) are described below.

The structures appear in SMILES notation. The whole screen tested about 190,000 compounds, of which about 80 (0.04%) were called active. Only a sample is shown. Values without a mark were called inactive. Cut-off read from the data, not from the text of the source: active = inhibition above about 40%.

The target of this test is Bcl-2-like protein 1 (Homo sapiens) (UniProt Q07817). In words: inhibitors of Bim-Bcl-XL binding, primary screen, biochemical, multiplexed, bead flow cytometry, human Bcl-XL (AID 1007). The note with it: Bim peptide-Bcl-XL binding, fluorescence, at 10 µM, hits give high values. (In general: In flow cytometry, cells or beads pass a laser one at a time.)
Bcl-2-like protein 1 (Homo sapiens), sequence (Q07817 whole entry, looked up): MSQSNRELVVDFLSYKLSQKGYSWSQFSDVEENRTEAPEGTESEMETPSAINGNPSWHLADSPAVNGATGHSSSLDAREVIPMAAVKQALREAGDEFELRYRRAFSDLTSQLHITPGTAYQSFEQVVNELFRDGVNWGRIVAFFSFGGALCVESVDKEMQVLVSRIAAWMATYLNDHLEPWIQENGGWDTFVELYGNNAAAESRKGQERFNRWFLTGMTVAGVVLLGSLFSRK
As to `Nc1[nH][nH]c(=O)c1N=Nc1ccc2c(c1)OCO2`, the inhibition (in general, the change of the read-out against control, counted positive when it falls) is 0%.

Take `Cc1cc[n+](-c2[nH]c(=O)sc2/C=N/NC(=O)c2ccccc2[O-])cc1C`: the inhibition was -7%.

As for `O=C(NCC(O)c1ccc([N+](=O)[O-])cc1)C1CCCCC1` (stereo unspecified), the inhibition is 0%.

With `CCCC(C)C(=O)NCc1ccncc1` (stereo unspecified), the inhibition was 0%.

As to `CCOc1ccc(S(=O)(=O)Nc2nccs2)cc1`, the inhibition was -2%.

On to `CCOC(=O)c1c(C)n(C)c2ccc(OC)c(NS(=O)(=O)CC)c12`, for which the inhibition is -7%.

Regarding `COc1cc(C(=O)NCc2ccc3c(c2)cc(C)n3C)cc(OC)c1OC`, the inhibition is -2%.

In the case of `O=c1[nH]oc(O)c1-c1ncc(C(F)(F)F)cc1Cl`, the inhibition was -2%.

In the case of `COc1ccc(CC(=O)N[C@@H](CCSC)c2nc3ccccc3[nH]2)cc1`, the inhibition was -5%.

`Cc1cccc(NC(=S)NC(=O)c2ccc(Br)o2)c1`: the inhibition was 0%.

As to `Cc1c(-c2cccc(Cl)c2)nc2ccccc2c1C(=O)OCC(=O)N(C)C1CCS(=O)(=O)C1` (stereo unspecified), the inhibition was 0%.

On to `CCOC(=O)C1=C(C)N=C2c3ccccc3C(=O)C2C1c1ccc(Br)cc1` (stereo unspecified), for which the inhibition is -6%.

As to `Cc1ccc(-c2nn(-c3ccccc3)cc2C(=O)Nc2cccc(S(=O)(=O)N3CCOCC3)c2)cc1`, the inhibition is -14%.

Regarding `CN(C)c1ccc(C=NCCc2ccc(S(N)(=O)=O)cc2)cc1`, the inhibition is -3%.

For `COc1ccccc1-n1c(C)nc2cc(C(=O)NCc3ccc4c(c3)OCO4)ccc21`, the inhibition was -10%.

As for `CCOC(=O)c1ccc(N2C(=O)CC(N3CCN(C(=O)c4ccccc4)CC3)C2=O)cc1` (stereo unspecified), the inhibition was -1%.

As to `O=[N+]([O-])c1ccc(F)cc1Oc1nc(-c2cccnc2)nc2ccccc12`, the inhibition was 1%.

As to `COc1ccc(/C=N/N=C/c2c[nH]c(=O)c(C#N)c2Nc2ccccc2)cc1`, the inhibition was 11%.

On to `COc1cc(C2OC(c3cc(OC)c(OC)c(OC)c3)C(C)C2C)cc(OC)c1OC` (stereo unspecified), for which the inhibition was -1%.

Consider `CN(C)CCCCCN(C)Cc1cc2ccccc2o1`, for which the inhibition was -2%.

Consider `COc1ccc(C(=O)COC(=O)COc2ccc(C)c(C)c2)cc1`, for which the inhibition was -2%.

Take `Cc1ccc(S(=O)(=O)N(C)c2ccc(OCC(=O)NC3=NCCS3)cc2)cc1`: the inhibition is 0%.

For `CC(=O)NC1C(Oc2ccc(C)cc2)OC2COC(c3ccco3)OC2C1O` (stereo unspecified), the inhibition was -6%.

For the compound `Cc1ccc(C(=O)C(=S)N2CCOCC2)cc1`, the inhibition is -9%.

`COc1cc(CN2CCNC(=O)C2CC(=O)NCCc2ncccc2C)cc(OC)c1` (stereo unspecified): the inhibition is -3%.

Take `C=CCn1c(SCC(=O)CC(=O)OCC)nc2cc(C(=O)N3CCC(C(N)=O)CC3)ccc2c1=O`: the inhibition is -5%.

Regarding `Cc1ccc(C)c(NC(=O)CCC(=O)N/N=C2/CC(=O)CC(C)(C)C2)c1`, the inhibition was 0%.

`Cc1cc(C)c[n+](-c2nc3ccccc3nc2[N-]S(=O)(=O)c2cccs2)c1`: the inhibition is -3%.

`O=C(Nc1cccc(C(F)(F)F)c1)c1ccc(N2CCNCC2)c([N+](=O)[O-])c1`: the inhibition is 0%.

Take `O=C(NCc1cccs1)C1CCN(S(=O)(=O)c2ccc(Cl)cc2)CC1`: the inhibition was 0%.

With `CCN(CC(=O)NC(=O)NCc1ccccc1)Cc1nc2ccccc2c(=O)[nH]1`, the inhibition is 1%.

In the case of `C/C(=N/OC(=O)c1c(-c2c(F)cccc2Cl)noc1C)c1cnccn1`, the inhibition was -3%.

`Cc1ccc(-c2nn(-c3cccc(F)c3)cc2CNCCc2ccncc2)o1`: the inhibition is -2%.

On to `O=C(CSc1ccccc1F)NC1CCS(=O)(=O)C1` (stereo unspecified), for which the inhibition was 0%.

As to `O=C1COc2ccc(C(=O)COC(=O)c3cccnc3Cl)cc2N1`, the inhibition was -3%.

On to `O=C(CCS(=O)(=O)Cc1ccccc1)Nc1ccc2c(c1)OCCO2`, for which the inhibition is 0%.

On to `NC1=NC2(CCCCC2)N(c2ccc(F)cc2F)C(N)=N1`, for which the inhibition is -6%.

Take `COc1ccc2ccccc2c1CNc1nnnn1C`: the inhibition is 1%.

On to `CC(C)(C)NC(=O)COC(=O)c1cc(Br)ccc1Cl`, for which the inhibition was -9%.

With `O=C(OCC(=O)N1CCOCC1)c1ccc(N2CCOCC2)c([N+](=O)[O-])c1`, the inhibition is 1%.

On to `Cc1nc(-c2ccc(Cl)cc2)sc1C(=O)CBr`, for which the inhibition was 0%.

`Cc1cccc(NC(=O)c2cccc(C(F)(F)F)c2)c1`: the inhibition is -3%.

With `CC[N+]1(CC)CC2=Cc3ccccc3CC2C1` (stereo unspecified), the inhibition is -4%.

For `CNC(=O)NC(=O)C(OC(=O)c1cccc(S(=O)(=O)N2CCCCC2)c1)c1ccccc1` (stereo unspecified), the inhibition is -4%.

On to `CCCn1c(NC(=O)C23CC4CC(CC(O)(C4)C2)C3)nc2ccccc21`, for which the inhibition is -2%.

In the case of `Cc1cc(C)n(CCNCc2c(C(=O)N3C[C@@H](C)O[C@@H](C)C3)nc3ccc(Cl)cn23)n1`, the inhibition is -1%.

Take `O=C(N/N=C/c1ccccc1O)/C(=C/c1ccccc1)CCO`: the inhibition was -10%.

Turning to `CCOc1ccc(CCN2C(=O)c3cccnc3C2=O)cc1OCC`, the inhibition was 0%.

For `CC(=O)c1c(Nc2ccccc2)sc(C(=O)c2ccccc2)c1C`, the inhibition is -6%.

For the compound `COc1ccc2nc(Nc3nc(-c4ccncc4)cs3)sc2c1`, the inhibition was -1%.

On to `Cc1ccc(-c2c(C)n([O-])c3c([n+]2=O)CCC3)cc1`, for which the inhibition is -3%.

On to `O=C(CO/N=C/c1ccccc1OC(F)F)NC1CCCC1`, for which the inhibition is 1%.

As to `Cc1ccccc1N(C(=O)Cc1cccs1)C(C(=O)NC1CCCCC1)c1cn(C)nc1C` (stereo unspecified), the inhibition is -5%.

In the case of `Cc1cc(NC(=O)CSc2nccn2-c2ccc([N+](=O)[O-])cc2)no1`, the inhibition was -15%.

In the case of `Cc1nnc(SCC(=O)NNC(=O)c2ccc(Cl)cc2)n1CC1CCCO1` (stereo unspecified), the inhibition is -6%.

For the compound `Cc1ccc(N(C(=O)Cc2cccs2)C(C(=O)NCC2CCCO2)c2ccncc2)cc1` (stereo unspecified), the inhibition is 2%.

For `Cc1cccc(N2CCN(c3ccc(C(N)=O)cc3[N+](=O)[O-])CC2)c1C`, the inhibition was 0%.

Take `CCOc1ncccc1C(=O)N(CC)CC(=O)Nc1ccc(NC(C)=O)cc1`: the inhibition is -9%.

With `CN(c1ccccc1)S(=O)(=O)c1cc(C(=O)Nc2nc3ccccc3[nH]2)ccc1Cl`, the inhibition was 8%.

As for `COC(=O)CN1C(=S)N(c2ccccc2)C(=O)C1CC(=O)Nc1ccc(Cl)cc1` (stereo unspecified), the inhibition is -5%.

Regarding `N#C/C(=C(/O)COC(=O)COc1ccc(Cl)cc1)c1nc2ccccc2[nH]1`, the inhibition is -11%.
